Screens deposited in PubChem BioAssay by National Center for Advancing Translational Sciences (NCATS).
This is a sample that favours compounds with a hit; in the whole collection about 5.7% have one here.
HP1b chromo inh = HTS for Inhibitors of HP1-beta Chromodomain Interactions with Methylated Histone Tails; Chromobox protein homolog 1 (Homo sapiens), P83916; AlphaScreen HP1-beta / biotin-H3K9me3 peptide binding; Potency, µM (titrated, usually from 114 µM), without a hit: at the highest dose activity change, negative = inhibition, usual class: inhibitors; 390,000 compounds, 0.56% hits; AID 540317, 2011; further: potency means the concentration at half of the fitted maximal effect; nearly all actives have a fitted effect of over 70% in size
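AlphaScreen: HP1-beta (50 nM) preformed 30 min with biotin-H3(1-18)K9me3 peptide (50 nM) in PBS pH 7.4, 0.01% Tween-20. Compound added for 30 min at RT, then streptavidin donor/nickel chelate acceptor beads (10 ug/mL) for 30 min.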
PI5P4Ka inh = qHTS for Inhibitors of phosphatidylinositol 5-phosphate 4-kinase (PI5P4K); Phosphatidylinositol 5-phosphate 4-kinase type-2 alpha (Homo sapiens), P48426; PI5P4Kalpha enzyme, ADP-Glo luminescence, 60 min; stronger effect = lower value; max response, %; 330,000 compounds, 1.2% hits; AID 652105, 2013; active means max response of -50% or lower; inconclusive means between -30% and -50%; inactive means -30% or higher; further: value at the top dose of about 77 µM; on the % scale 0 is the no-effect control and ±100 the full control effect
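Reactions run in 0.038 M HEPES pH 7.4, 0.28 mM EGTA, 0.1% CHAPS and 5% DMSO, with PI5P4Kalpha, substrate, compound and 5 microM ATP final, one hour at room temperature. Readout is ADP-Glo luminescence.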
JMJD2A Tudor inh = qHTS Assay for Inhibitors of JMJD2A-Tudor Domain; 390,000 compounds, 4.4% hits; Lysine-specific demethylase 4A (Homo sapiens), O75164; AlphaScreen JMJD2A-Tudor / H3K4me3 peptide binding; AID 504339, 2011; Potency, µM (highest dose often 114 µM), without a hit: top-dose activity change, negative = inhibition, most hits filed as inhibitors; further: potency means the concentration at half of the fitted maximal effect; on the % scale 0 is the no-effect control and ±100 the full control effect; nearly all actives have a fitted effect of over 50% in size
L3MBTL1 inh = qHTS Assay for the Inhibitors of L3MBTL1. Lethal(3)malignant brain tumor-like protein 1 (Homo sapiens), Q9Y468. AlphaScreen L3MBTL1–H3K9me1 peptide binding. Potency, µM (top dose mostly 57.1 µM), without a hit: at the top dose activity, negative = inhibition, most hits filed as inhibitors. 230,000 compounds, 0.66% hits; further: potency means the concentration at half of the fitted maximal effect; on the % scale 0 is the no-effect control and ±100 the full control effect; nearly all actives have a fitted effect of over 60% in size
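Displacement of a biotinylated histone H3(1-15) peptide monomethylated at Lys9 (75 nM) from L3MBTL1 (50 nM) was measured by AlphaScreen after a 30 min room-temperature compound incubation; cefsulodin titration served as intraplate control.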
JMJD2E inh = qHTS Assay for Inhibitors of Human Jumonji Domain Containing 2E (JMJD2E) | JMJD2E catalytic domain, FDH-coupled NADH fluorescence (FDH is formaldehyde dehydrogenase) | 230,000 compounds, 1.6% hits | Lysine-specific demethylase 4E (Homo sapiens), B2RXH2 | Potency, µM (highest dose often 57.1 µM), for inactives: at the top dose activity change, negative = inhibition, most hits filed as inhibitors; active means well fitted inhibition curve with a large enough effect, not every such curve was filed as active; inconclusive means small, poorly fitted or top-dose-only effect, or another doubt; inactive means no such curve, though single readings can be large or run the other way;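 further: potency means the concentration at half of the fitted maximal effect; 0% = wells with enzyme and -100% = buffer wells without enzyme; nearly all actives have a fitted effect of over 50% in size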
BAZ2B block = qHTS Assay for Inhibitors of BAZ2B | 360,000 compounds, 4.4% hits | Potency, µM (doses to about 114 µM), for the others: at the top dose activity change, negative = inhibition, usual class: inhibitors | AID 504333, 2011 | Bromodomain adjacent to zinc finger domain protein 2B (Homo sapiens), Q9UIF8 | AlphaScreen BAZ2B-H3K14Ac peptide displacement; further: potency means the concentration at half of the fitted maximal effect; on the % scale 0 is the no-effect control and ±100 the full control effect; nearly all actives have a fitted effect of over 60% in size
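Multi-concentration screen (max 110 uM) measuring displacement of acetylated histone H3 peptide from BAZ2B by AlphaScreen, using 50 nM protein, 50 nM peptide and 10 ug/mL streptavidin donor plus Ni-chelate acceptor beads.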
* = called active by the depositor; ? = inconclusive; . = not tested or not shown; [ ] = dose if it differs, or a comment. Unless noted, the call rests on the fitted dose curve; in most records, active means well fitted inhibition curve with a large enough effect; inconclusive means small, poorly fitted or top-dose-only effect; inactive means no such curve, though single readings can be large or run the other way.

SMILES | HP1b chromo inh | PI5P4Ka inh | JMJD2A Tudor inh | L3MBTL1 inh | JMJD2E inh | BAZ2B block
Fc1ccc2[nH]c3c(N4CCc5ccccc5C4)ncnc3c2c1 | 17% | 0 | -17% | 6% | ? | -4%
COc1ccc(NS(=O)(=O)c2cc(C(=O)NNC(=O)c3ccncc3)ccc2OC)c(OC)c1 | 16% | -1 | -15% | 9% | . | .
CCOC(=O)c1[nH]c(C)c(CCC(=O)Nc2cc(Cl)ccc2C)c1C | 15%[57 µM] | . | -8% | . | . | 9%
COc1ccc(-c2[nH]ncc2CN2CCCN(c3ccccc3)CC2)c(F)c1 | -8% | 9 | ? | ? | -3% | ?
CC1(C(=O)CSc2nc3ccccc3s2)CCC(=O)O1 (stereo unspecified) | 37% | -28 | 40µM* | -5% | 0% | ?
Cc1[nH]cnc1CSCCN | -6% | -5 | 1µM* | 32% | -10% | ?
O=C(c1ccco1)N1CCN(Cc2cccc3ccccc23)CC1 | 22µM* | 0 | 22µM* | . | . | 20µM*
Cc1ccc2nc(N3CCC(C(=O)N4CCN(c5cccc(Cl)c5)CC4)CC3)[nH]c2c1 | 0%[57 µM] | . | 56µM* | . | . | 71µM*
CC(C)c1ccc(/C=C/c2[nH]c(=O)[nH]c(=O)c2[N+](=O)[O-])cc1 | 12% | -57* | -2% | 0% | . | -30%
Cc1oc(/N=C/c2cccc3ccccc23)c(C#N)c1C | -36% | . | 35µM* | 6% | -21% | -5%
Cc1ccc(C(=O)NC(=S)NNC(=O)c2ccccc2O)cc1 | 24% | 13 | -7% | . | . | 3%
CCN(Cc1ccccc1)Cc1ccc(OCc2ccccc2)cc1 | -7% | 5 | 28µM* | 49% | . | ?
CCOc1ccccc1CNC(=O)CCCN1C(=O)c2cccnc2Oc2ccc(Cl)cc21 | 5% | . | -27% | . | . | -6%
O=C(O)CCNc1cc(N2CCN(C(=O)c3ccco3)CC2)c2noc3c2c1C(=O)c1ccccc1-3 | ? | -58* | 18µM* | . | . | 13µM*
Cc1ccc(C(=O)Nn2cnc3ccccc3c2=O)cc1C | 28% | 3 | -9% | . | . | -11%
CC(C)(C)OC(=O)N1CCC(c2c(C(=O)NCCN3CCC(Cc4ccccc4)CC3)cnn2-c2cccc(Cl)c2)CC1 | 8% | . | ? | . | . | -22%[57.1 µM]
Clc1cc(Br)ccc1OCCOCCN1CCOCC1 | -22% | -4 | 7.1µM* | 2% | -13% | ?
O=C(NCc1ccc(Cl)cc1Cl)c1cccc(N2CCCS2(=O)=O)c1 | 15% | . | -11% | . | . | -2%
COc1ccccc1CC(=O)Nc1ccc2nc(Nc3cccc(Cl)c3)cc(C)c2c1 | 51% | . | -6% | . | . | 3%
Cc1cc[n+](-c2[nH]c(=O)sc2/C=N/N=C(\[O-])c2ccncc2)cc1C | 37% | -2 | -7% | . | . | ?
CCOc1ccc(CNS(=O)(=O)c2cc3c(cc2C)NC(=O)CO3)cc1 | 16%[57 µM] | . | -13% | . | . | 0%
O=C(C1=NN[C@@H]2C(=O)N(c3cccc(F)c3)C(=O)[C@H]12)c1cnccn1 | 36% | 3 | 18µM* | -9% | ? | 45µM*
CCOc1cc(N2CCOCC2)c(OCC)cc1NS(=O)(=O)c1cc(NC(C)=O)ccc1OC | 12% | -9 | -33% | . | . | 71µM*
C#CCOCCOCCOCCNc1nc(N2CCN(C(=O)[C@H]([C@@H](C)CC)n3cc([C@@H](N)Cc4ccc(O)cc4)nn3)CC2)nc(N2CCN(C(=O)[C@H](Cc3ccc(O)cc3)n3cc([C@@H](N)CC(C)C)nn3)CC2)n1 | 8% | -8 | 14µM* | -5% | -1% | 56µM*
O=[N+]([O-])c1ccccc1OCCCN1CCc2ccccc2C1 | 34% | 0 | -20% | -2% | . | -35%
SMILES | HP1b chromo inh | PI5P4Ka inh | JMJD2A Tudor inh | L3MBTL1 inh | JMJD2E inh | BAZ2B block
COc1ccccc1-c1sc2cc3c(cc2c1-c1ccc(OCCN2CCOCC2)cc1)OCO3 | -24% | 48 | 50µM* | -12% | . | .
O=C1C(Cc2ccccc2)Nc2ncnc(N3CCN(c4ccccc4)CC3)c2N1Cc1ccccc1 (stereo unspecified) | 6% | -9 | 63µM* | -12% | . | ?
CC(=O)c1sc(Nc2ccccc2)nc1C | . | -4 | . | . | . | .
CC(C)CN(CC(C)C)c1ccc(/C=N/n2cnnc2)cc1[N+](=O)[O-] | ? | -5 | 45µM* | -15% | -10% | ?
O=C(CSc1n[nH]c(=O)[nH]c1=O)Nc1cccc(S(=O)(=O)N2CCOCC2)c1 | 32% | -3 | -17% | 15% | 2% | -2%
Cc1cc(C)cc(OCC(=O)N/N=C/c2ccccn2)c1 | 39% | -1 | ? | . | -21% | 79µM*
Cc1cccc(N2CCN(Cc3ccc(Br)o3)CC2)c1C | -26% | 10 | 28µM* | 12% | . | ?
CS(=O)(=O)N(CC(=O)NCc1ccccn1)Cc1ccc(Cl)cc1 | 29% | -3 | 11µM* | 3% | 14% | ?
O=c1oc2cc([N+](=O)[O-])ccc2nc1/C=C(O)/C=C/c1ccccc1 | . | . | . | . | 5% | 50µM*
Cc1cc(C)cc(NC(=S)NCc2cccn2C)c1 | -26% | . | ? | -11% | -3% | 50µM*
Cc1cc(O)c(C(=O)/C=C/c2ccccc2Br)c(=O)o1 | 4% | -70* | ? | -33% | . | 11%
CC(C)C[C@H](NC(=O)c1[nH]cnc1C(=O)N[C@@H](C)c1ccccc1)C(=O)OCc1ccccc1 | 33% | 30 | -35% | . | -7% | 3%
Cc1csc(=Nc2ccccc2)n1CCCN1CCCC1=O | -3% | 3 | -33% | -6%[11.4 µM] | 2% | ?
CCCCNC(=S)NCCCN(Cc1ccc(Cl)c(Cl)c1)c1ccc(Br)cn1 | . | . | -30% | . | . | .
CCN1C(=O)/C(=C2/C=CC=CN2C)SC1=S | ? | -5 | -24% | . | -21% | ?
